FBA Mtb inh – inhibitors of M. tuberculosis fructose-bisphosphate aldolase. P9WQA3. purified M. tuberculosis FBA, fluorescence read-out. inhibition, % at 1 µM. 360,000 compounds, 2.3% hits
Target sequence (P9WQA3 whole entry, looked up): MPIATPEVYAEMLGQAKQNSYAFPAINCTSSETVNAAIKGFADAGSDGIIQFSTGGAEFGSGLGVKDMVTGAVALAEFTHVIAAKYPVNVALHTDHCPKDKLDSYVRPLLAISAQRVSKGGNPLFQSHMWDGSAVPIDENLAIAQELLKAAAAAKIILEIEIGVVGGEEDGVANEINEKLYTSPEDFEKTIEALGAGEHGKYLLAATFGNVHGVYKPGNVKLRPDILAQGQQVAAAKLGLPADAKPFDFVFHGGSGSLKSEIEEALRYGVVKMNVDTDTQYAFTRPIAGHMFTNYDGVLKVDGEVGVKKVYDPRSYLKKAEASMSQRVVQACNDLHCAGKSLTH
RecA intein inh – blocks M. tuberculosis RecA intein splicing; P9WHJ3; cell-free RecA intein splicing, fluorescence; inhibition, % (concentration not given with the values); 290,000 compounds, 0.75% hits; AID 2221; in the data active means inhibition above about 30%
Rv3671c protease – Rv3671c (M. tuberculosis) protease inhibition; P9WHR9; inhibition, % at 5.96 µM; 320,000 compounds, 0.048% hits; in the data active means inhibition above about 38%;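 further: extracellular domain of Rv3671c used as enzyme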
UGM FP inh – inhibitors of M. tuberculosis UDP-galactopyranose mutase; P9WIQ1; inhibition, % at 10 µM; 320,000 compounds, 0.06% hits; purified UGM, fluorescence polarization probe displacement; in the data active means inhibition above about 10%, passing the limit was not always enough
Vc quorum ag – quorum light induction in luxS cqsA deficient V. cholerae | V. cholerae BH1578 lux reporter, luminescence, 6 h | activation, % at 18.7 µM | 350,000 compounds, 0.16% hits | AID 588436; in the data active means activation mostly above about 9.7%, no sharp cut-off
GDH-TPI counter-1 – inhibits GDH-TPI coupling enzymes, artifact for Mtb FBA screen. GDH-TPI coupled enzyme counterscreen, NADH absorbance. inhibition, % at 4.8 µM. 360,000 compounds, 1.2% hits; in the data active means inhibition above about 30%
Mtb FBA inh conf – Mtb FBA inhibition, confirmed; shares compounds with FBA Mtb inh; purified M. tuberculosis FBA, fluorescence read-out; inhibition, % at 1 µM; 5,600 compounds, 78% hits; AID 651616
GDH-TPI counter-2 – counter-screen for M. tuberculosis FBA inhibitors: GDH-TPI coupled enzyme inhibition; shares compounds with FBA Mtb inh; GDH-TPI coupled enzyme counterscreen, fluorescence; inhibition, % at 1 µM; 5,600 compounds, 81% hits; in the data active means inhibition above about 10%
Hits are given with their value; n = inactive; x = not tested or not shown; + = active, no number. Compounds with a hit are over-represented: about 4.1% of the library has one in this group of screens. Unless noted, no stated cut-off is given here; in the data, active means inhibition above about 27%; inactive means the rest.

SMILES | FBA Mtb inh | RecA intein inh | Rv3671c protease | UGM FP inh | Vc quorum ag | GDH-TPI counter-1 | Mtb FBA inh conf | GDH-TPI counter-2
CC(C)CNC(=S)N(CCCO)Cc1cc2cc3c(cc2[nH]c1=O)OCO3 | 33 | x | n | n | n | n | 148 | 98
CCN(CC)C(=O)c1sc(NC(=O)c2ccc3c(c2)OCO3)c(C#N)c1C | n | n | n | n | n | n | x | x
O=c1[nH]cnc2nn(-c3ccccc3)nc12 | 98.7 | n | n | n | n | n | n | n
Cc1ccc2nc(-c3ccc(NC(=O)CN4CCN(C(=O)c5ccco5)CC4)cc3)sc2c1 | 46 | n | n | n | n | n | + | +
Oc1ccc(-c2cn3ccccc3n2)cc1O | n | n | n | n | n | n | x | x
Cc1ccc2nc(-c3ccco3)c(Cc3cccc(F)c3)n2c1 | 31 | x | x | x | x | x | + | 138
NC(N)=N/N=C(\N=Nc1ccccc1)c1ccc(Cl)cc1 | n | x | x | x | x | n | x | x
CC(c1cccs1)N(Cc1ccco1)C(=S)Nc1ccc(F)c(Cl)c1 (stereo unspecified) | 38 | n | n | n | n | n | + | 144
CCCCc1cc(=O)oc2c(C)c(OCC(=O)N3CCCC3)ccc12 | n | n | n | n | n | n | x | x
Cc1cc(C(=O)Nc2ccc(N3CCOCC3)cc2)c2ccccc2n1 | n | n | n | n | n | n | x | x
CCCc1cc(=O)n2[nH]c(-c3ccco3)nc2n1 | n | n | n | n | n | n | x | x
COC(=O)N(C)C[C@H]1OCc2cnnn2CCCC(=O)N([C@H](C)CO)C[C@H]1C | n | x | x | x | n | n | x | x
N#Cc1ccc(-c2csc(NC(=O)C3CC3)n2)cc1 | 50.2 | n | n | n | n | n | 91.1 | 70.8
O=C1NC(c2ccc(Br)cc2)Nc2ccccc21 (stereo unspecified) | 42 | n | n | n | n | n | 102 | 95
Cc1nc(SCC(=O)N2CCN(c3ccccc3)CC2)c2oc3ccccc3c2n1 | 31 | n | n | n | n | n | + | +
N#Cc1c2c(c(NCc3ccco3)n3c1nc1ccccc13)CCC2 | 90 | n | n | n | n | n | + | +
CCC(Sc1nc2ccsc2c(=O)n1Cc1ccc(C(=O)O)cc1)C(=O)Nc1ccc(Cl)cc1 (stereo unspecified) | n | x | x | x | n | n | x | x
Nc1cccc2c1C(=O)c1ccc(Cl)cc1C2=O | n | x | x | x | n | n | x | x
Cc1ccc(N(CC(=O)NC2CCCCC2)S(=O)(=O)c2c(C)noc2C)cc1 | n | n | n | n | n | n | x | x
COC(=O)c1cc(-c2ccc(OC)cc2F)nc2nc(SC)[nH]c(=O)c12 | 27 | n | n | n | n | n | + | +
O=C(Nc1cccc(-c2ccc(N3CCOCC3)nn2)c1)c1ccc(Cl)cc1 | n | n | n | n | n | n | x | x
CSc1ccc(/C=C(\C(=O)O)c2ccc(S(=O)(=O)N3CCCCC3)s2)cc1 | 37 | n | n | n | n | n | n | n
Cc1ccc(-c2csc3nc4cc(C(N)=O)ccc4c(=O)n23)cc1 | 29 | n | n | n | n | n | n | n
CN(C)CCCNc1nc2cc(-c3ccn[nH]3)sc2c(=O)n1C | n | x | x | x | n | n | x | x
COCCn1cc(C(=O)N2CCCC(C)C2)c2c3ccccc3n(C)c2c1=O (stereo unspecified) | 45 | n | n | n | n | n | n | n
SMILES | FBA Mtb inh | RecA intein inh | Rv3671c protease | UGM FP inh | Vc quorum ag | GDH-TPI counter-1 | Mtb FBA inh conf | GDH-TPI counter-2
COc1ccc2cc3cc(C(=O)N4CCN(Cc5ccc6c(c5)OCO6)CC4)oc3nc2c1 | 59 | n | n | n | n | 46 | + | +
Cn1c(=O)n(C)c2cc(S(=O)(=O)Nc3ccccc3C(=O)O)ccc21 | 29 | n | n | n | n | n | + | +
Cc1ccc2c(c1)N(CC(=O)N1CCCC1)C(=O)CO2 | n | n | n | n | n | n | x | x
Cc1cc(N/N=C/c2ccccc2)nc(N2CCOCC2)n1 | n | n | n | n | n | n | x | x
CC1(C)NC(=O)N(CC(=O)OCC(=O)c2ccc(Br)s2)C1=O | n | x | n | n | n | n | x | x
Cc1cc2cc(C#N)c(NCCNC(=S)NCCCN3CCOCC3)nc2cc1C | 40 | n | n | n | n | n | + | +
N#Cc1ccc(-c2ccc(OCC(O)CN3CCOCC3)cc2)cc1 (stereo unspecified) | 40 | n | n | n | n | n | n | n
Cc1ccc(S(=O)(=O)N2C[C@]3(O)C[C@@H]4C(=O)N(c5ccccc5)C(=O)[C@@H]4C[C@]3(OC(=O)NCC3CCCCC3)C2)cc1 | n | x | x | x | n | n | x | x
Cc1ccc(S(=O)(=O)N(C)c2ccc(C(=O)NC3CCCCC3)cc2)cc1 | n | x | x | x | n | n | x | x
COc1ccc(OC)c(/C=N/NC(=O)CCc2n[nH]c(=O)[nH]c2=O)c1 | 60 | n | n | n | n | n | 119 | 87
O=C(CC1CC2CCC1C2)N1CCN(S(=O)(=O)c2ccccc2C(F)(F)F)CC1 (stereo unspecified) | n | x | n | n | n | n | x | x
O=C(Oc1nsnc1N1CCOCC1)N1CCCC1 | n | n | n | n | n | n | x | x
CN(C)CCCNC(=O)N1c2ccccc2Sc2ccccc21 | 59 | x | n | n | n | n | + | +
CCc1ccc2oc(-c3ccc(NC(C)=O)cc3)nc2c1 | 69 | n | n | n | n | n | 181 | 126
COc1cc(C(=O)NCCNc2nc3ccc(C)cc3cc2C#N)cc(OC)c1OC | 39 | n | n | n | n | n | 94 | 80
CCOC(=O)c1cc(-c2cccs2)nc2onc(C)c12 | 42 | n | n | n | n | n | 82 | 74
O=c1[nH]nc(-c2cc(-c3ccccc3)nc3ccccc23)o1 | 65 | x | x | x | n | n | 122 | 94
O=C(O)c1cc(S(=O)(=O)N(Cc2ccccc2)c2ccc(Cl)cc2)ccc1Cl | n | n | n | n | n | n | x | x
Cc1ccc(/C=C2\OC(=O)c3ccccc32)cc1 | 45.2 | n | n | n | n | n | n | n
Cc1ccc(-n2c(=S)[nH]c3c(oc4ccccc43)c2=O)cc1C | n | n | n | n | n | n | x | x
O=C(COc1ccc2c3c(c(=O)oc2c1)CCC3)Nc1ccc(CCO)cc1 | n | n | n | n | n | n | x | x
CCN(Cc1cnn(C)c1)Cc1nc(C(c2ccccc2)c2ccccc2)no1 | n | n | n | n | n | n | x | x
Cn1ncc(Cl)c1C(=O)NCc1ccc(Cl)cc1 | n | n | n | n | n | n | x | x
COc1ccc(NC(=O)CN(C)C(=O)c2cc(-c3ccc(OC)cc3)nc3ccccc23)cc1 | 34.8 | n | n | n | n | n | 48.5 | 36.5
COc1ccc2oc(C(=O)OCC(=O)N3C(C)CCCC3C)c(C)c2c1 (stereo unspecified) | 40 | n | n | n | n | n | 41 | 45
CCOc1ccc2[nH]c(=O)c(CN(Cc3ccco3)Cc3nnnn3Cc3ccccc3)cc2c1 | n | n | n | n | n | n | x | x
Cc1cc2c(=O)n(C)c(SCC(=O)Nc3ccccc3C)nc2s1 | n | n | n | n | n | n | x | x

Screening data as filed in PubChem BioAssay.
